Screening results (PubChem)
Hits are enriched below; roughly 3.9% of the tested compounds scored in any of these assays.
GDH-TPI counter-1: inhibits GDH-TPI coupling enzymes, artifact for Mtb FBA screen; hit rate 1.2% among 360,000; inhibition, % at 4.8 µM; AID 588335; GDH-TPI coupled enzyme counterscreen, NADH absorbance; in the data active means inhibition above about 30%
BH1578 lux ind: quorum light induction in luxS cqsA deficient V. cholerae; V. cholerae BH1578 lux reporter, luminescence, 6 h; activation, % at 18.7 µM; hit rate 0.16% among 350,000; AID 588436; in the data active means activation mostly above about 9.7%, no sharp cut-off
FBA Mtb inh: Mtb fructose-bisphosphate aldolase inhibition | P9WQA3 | purified M. tuberculosis FBA, fluorescence read-out | inhibition, % at 1 µM | hit rate 2.3% among 360,000
Target sequence (P9WQA3 whole entry, looked up): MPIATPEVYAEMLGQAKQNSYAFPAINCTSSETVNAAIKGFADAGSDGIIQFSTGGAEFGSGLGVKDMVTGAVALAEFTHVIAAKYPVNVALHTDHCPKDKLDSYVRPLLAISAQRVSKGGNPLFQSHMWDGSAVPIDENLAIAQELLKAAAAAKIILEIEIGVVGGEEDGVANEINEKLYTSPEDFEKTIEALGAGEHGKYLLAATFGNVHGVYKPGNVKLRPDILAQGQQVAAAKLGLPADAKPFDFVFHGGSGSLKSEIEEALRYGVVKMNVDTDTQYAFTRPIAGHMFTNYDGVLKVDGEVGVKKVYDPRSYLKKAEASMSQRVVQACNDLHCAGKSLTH
PrPC surface inh: inhibitors of human cell surface prion protein PrPC; P04156; TR-FRET read-out; inhibition, % at 13.8 µM; hit rate 0.43% among 370,000; in the data active means inhibition above about 24%
SARS 3CLpro inh: SARS-CoV 3CLpro protease inhibition | inhibition, % at 6 µM | AID 1706 | hit rate 0.14% among 290,000 | P0C6X7 | recombinant SARS-CoV 3CLpro, quenched FRET peptide cleavage; in the data active means inhibition above about 12%
Mtb FBA inh conf: Mtb FBA inhibition, confirmed. shares compounds with FBA Mtb inh. purified M. tuberculosis FBA, fluorescence read-out. inhibition, % at 1 µM. hit rate 78% among 5,600. AID 651616
GDH-TPI counter-2: counter-screen for M. tuberculosis FBA inhibitors: GDH-TPI coupled enzyme inhibition. shares compounds with FBA Mtb inh. GDH-TPI coupled enzyme counterscreen, fluorescence. inhibition, % at 1 µM. hit rate 81% among 5,600; in the data active means inhibition above about 10%
Numbers stand for hits; - = inactive; . = not tested or not shown; + = active, no number. Unless noted, no stated cut-off is given here; in the data, active means inhibition above about 27%; inactive means the rest.

SMILES	GDH-TPI counter-1	BH1578 lux ind	FBA Mtb inh	PrPC surface inh	SARS 3CLpro inh	Mtb FBA inh conf	GDH-TPI counter-2
Cc1ccc(-c2cc(C(=O)NCC(c3ccccc3)N(C)C)c3ccccc3n2)o1 (stereo unspecified)	-	-	71	-	.	54	46
Cc1sc2nc(C3CC3)nc(N3CCN(C(=O)c4ccc(F)cc4)CC3)c2c1C	-	-	-	-	-	.	.
C=CCNc1ncnc2c1ncn2[C@H]1CN(C2CCCC2)C[C@@H](CO)O1	-	-	-	-	.	.	.
Nc1nc2nc(-c3ccc(OCc4ccccc4)cc3)cc(C(F)(F)F)n2n1	-	-	36.1	-	-	+	+
CN(C)c1cccc(/C=C(\C#N)c2ccccc2)c1	-	-	-	-	-	.	.
Cc1ccc2nc(-c3cccc(SC4CCCCC4)c3)c(NCc3ccccc3)n2c1	-	-	-	-	.	.	.
Cc1ccc(-c2cc3cccc[n+]3cc2-c2ccc(C)cc2)cc1	-	-	40.4	-	-	125.5	97.8
CCOC(=O)c1cn2nc(Oc3ccc(NC(C)=O)cc3)ccc2n1	-	-	-	-	-	.	.
O=C(O)c1ccc(Nc2c3ccccc3nc3ccccc23)cc1	-	-	98.2	-	-	+	+
Cc1ccc(-c2cc(=O)c3ccccc3[nH]2)cc1	-	-	-	-	-	.	.
COc1cc(-c2nc(CCNC(=O)c3ccco3)cs2)cc(OC)c1OC	-	-	37	-	-	139	112
Cn1c(=O)c2c(nc(SCCN3CCCCC3)n2Cc2ccccc2)n(C)c1=O	-	-	-	-	-	.	.
CC1Cc2ccccc2N1C(=O)COC(=O)c1ccccc1NCCO (stereo unspecified)	-	-	109	-	.	80	67
CC(=O)Nc1cccc(NC(=S)Nc2cccc3ccccc23)c1	-	-	-	-	-	.	.
CCOC(=O)Nc1c2ccccc2nc2ccccc12	-	-	94.9	-	-	114.0	77.4
CCOc1c(OC)ccc2c3c(c(=O)oc12)CCCC3	-	-	-	-	-	.	.
CCOC(=O)[C@@H]1[C@H]2COc3ccccc3[C@@H]2N2C(=O)N(c3ccc(C(F)(F)F)cc3)C(=O)[C@]12C	-	-	-	-	.	.	.
COc1cc(N=Cc2c(CO)cnc(C)c2O)cc(OC)c1OC	-	-	82	-	-	63	63
O=C(OCC(=O)N1CCCc2ccccc21)c1ccccc1OC(F)F	-	-	-	-	.	.	.
O=C(O)COc1ccc(/C=N/NC(=O)c2cn(-c3ccccc3)nc2-c2ccccc2)cc1	-	-	-	-	-	.	.
COc1ccc(CCNc2oc(-c3ccco3)nc2C#N)cc1	-	-	54	-	-	145	133
COCc1cc(=O)n2[nH]c(-c3ccccc3)cc2n1	-	-	33.0	-	-	+	+
Cc1ccc(O)c(C=Nc2ccc3[nH]ncc3c2)c1	-	-	42	-	-	118	83
C#CCNC(=O)C[C@@H]1C[C@@]2(C(=O)OCC)CCCC=C2N(Cc2ccc3c(c2)OCO3)C1=O	.	.	.	-	.	.	.
COc1ccc(CN(C)CC(=O)Nc2ccccc2C(=O)NC2CC2)cc1F	-	-	-	-	.	.	.
SMILES	GDH-TPI counter-1	BH1578 lux ind	FBA Mtb inh	PrPC surface inh	SARS 3CLpro inh	Mtb FBA inh conf	GDH-TPI counter-2
OC[C@@H]1[C@@H](c2ccc(Cl)cc2)C(c2ccccc2)=NN1c1ccccc1	-	-	54	-	.	110	78
CCCc1cc(=O)oc2cc(C)cc(OCC(=O)NCC(O)c3ccccc3)c12 (stereo unspecified)	-	-	61	-	-	161	151
COc1ccc(-c2oc3ccc(N4CCOCC4)cc3c2/C=C/c2ccc(OC)c(OC)c2)cc1	40	-	36	-	-	+	176
Cc1ccc(Sc2cnn(-c3ccccc3)c(=O)c2Cl)cc1	-	-	-	-	-	.	.
O=C1N2Cc3ccccc3C2CS(=O)(=O)N1C1CCCC1 (stereo unspecified)	.	.	.	-	.	.	.
CCCc1nc2oc3c(NCCOCCO)ncnc3c2c2c1COC(C)(C)C2	-	-	81.8	-	-	95.8	59.9
COc1ccc(-c2oc3ccccc3c2C(=O)OCc2ccc([N+](=O)[O-])cc2)cc1	-	-	-	-	-	.	.
CCCCNc1c(-c2ccc(SC3CCCCC3)c(OC)c2)nc2ccc(C)cn12	-	-	50	-	.	+	193
CCCCOCCCNC(=O)C[C@@H]1C[C@@]2(C(=O)OCC)CCCC=C2N(Cc2ccco2)C1=O	.	.	.	-	.	.	.
Cc1cccc(C(=O)Nc2cccc(C(=O)N/N=C/c3ccccn3)c2)c1	-	-	48	-	-	-	-
Cc1onc(-c2ccccc2)c1C(=O)Nc1nnc(-c2ccncc2)s1	57	-	46	-	-	67	55
COc1ccc(C(=O)OCC(=O)N(Cc2ccccc2)Cc2ccccc2)c(O)c1	-	-	-	-	.	.	.
COCc1cc(C)nc2sc(C(=O)OC(C)C)c(N)c12	-	-	41	-	-	+	175
CCC[C@H]1[C@@H](N(C)CC2CCCCC2)CC[C@@]23CCCN2C(=O)CCC[C@@H]13	.	.	.	-	.	.	.
CCN(c1ccccc1)S(=O)(=O)c1ccc(C(=O)Oc2ccc(C(C)=O)cc2)cc1	-	-	-	-	-	.	.
O=C(CN1CCOCC1)NNc1c2ccccc2nc2ccccc12	-	-	-	-	-	.	.
Cc1ccc(C)c(S(=O)(=O)NCC(c2ccco2)N2CCc3ccccc3C2)c1 (stereo unspecified)	-	-	73.7	-	.	80.9	74.3
COc1ccccc1C(O)c1ncc(-c2cccc3ccccc23)[nH]1 (stereo unspecified)	-	-	60	-	.	+	+
c1ccc(-n2cnnc2SCc2cn3cccnc3n2)cc1	-	-	103	-	-	102	76
COc1ccc(C(O)c2ncc(-c3cccc4ccccc34)[nH]2)cc1F (stereo unspecified)	-	-	41	-	.	36	36
Oc1ccc(-c2nccs2)cc1	-	-	47.4	-	.	108.3	86.2
CCc1cc(=O)oc2cc(C)cc(OC(C)C(=O)NCc3ccncc3)c12 (stereo unspecified)	-	-	84	-	-	-	-
O=C(/C=C/c1ccccc1[N+](=O)[O-])Nc1ccc(S(=O)(=O)Nc2ncccn2)cc1	-	.	-	-	-	.	.
Cn1ccnc1-c1ccc(-c2nccn2C)cc1	-	-	52	-	-	+	186
O=C(Nc1ccc2c(c1)OCO2)c1csc([C@H]2C[C@H](O)[C@@H](CO)O2)n1	-	-	-	-	.	.	.
